Results on 46 sequences are retold here after publication PMC5913336, “True equilibrium measurement of transcription factor-DNA binding affinities using automated polarization microscopy”.

Assay [1] deals with Cic (Drosophila melanogaster, UniProt Q9U1H0 483-565). The assay is described as follows: FP; 33 mM phosphate pH 7.0, 90 mM NaCl, 0.01% Tween 20, 0.1 mM DTT, 0.5% agarose; room temperature. The note with it: tags: N-GST (pGEX-6P-1, kept); dsDNA, one strand shown.
Assay [2] concerns the target T1, Zelda (Drosophila melanogaster, UniProt Q9VWC6 1319-1447).
T1 sequence: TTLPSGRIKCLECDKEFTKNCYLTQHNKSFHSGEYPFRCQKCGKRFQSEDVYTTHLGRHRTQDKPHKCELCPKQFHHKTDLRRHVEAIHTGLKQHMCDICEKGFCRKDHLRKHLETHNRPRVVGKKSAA
The description is as above. The note with it: tags: N-GST (pGEX-6P-1, kept); dsDNA, one strand shown.

In the case of CGTTGCATGGGGT, in assay [1], the binding signal is 17.1 Kd / Kd of best base at the position.

Regarding GGTTGAATGGGGT, in assay [1], the binding signal was 1.41 Kd / Kd of best base at the position.

As to CGTTTAATGGGGT, the binding signal in assay [1] was 4.43 Kd / Kd of best base at the position.

With TGTTGAATGGGGT, in assay [1], the binding signal was 1.66 Kd / Kd of best base at the position.

Consider CGCTGAATGGGGT, for which the binding signal in assay [1] is 3.22 Kd / Kd of best base at the position.

Consider CGTTGAATGGTGT, for which, in assay [1], the binding signal was 2.29 Kd / Kd of best base at the position.

With AATTTCGGGTACC, in assay [2], the binding signal was 7.8 Kd / Kd of best base at the position.

In the case of AATTGCAGGTACC, the binding signal in assay [2] is 1.37 Kd / Kd of best base at the position.

For AATTACAGGTACC, the binding signal in assay [2] is 1.77 Kd / Kd of best base at the position.

Regarding ACTTTCAGGTACC, the binding signal in assay [2] was 1.87 Kd / Kd of best base at the position.

As to AATTTCAGGCACC, the binding signal in assay [2] is 9.39 Kd / Kd of best base at the position.

Regarding AATCTCAGGTACC, in assay [2], the binding signal was 1.8 Kd / Kd of best base at the position.

For the sequence AATATCAGGTACC, the binding signal in assay [2] is 1.65 Kd / Kd of best base at the position.

Regarding AATTTCTGGTACC, the binding signal in assay [2] was 19.2 Kd / Kd of best base at the position.

AATTTAAGGTACC: the binding signal in assay [2] was 17.1 Kd / Kd of best base at the position.

As for AATTTCAGGTGCC, the binding signal in assay [2] is 9.55 Kd / Kd of best base at the position.

Consider AATTTCAGGTAAC, for which the binding signal in assay [2] is 1.38 Kd / Kd of best base at the position.

Regarding AATTTCAGTTACC, the binding signal in assay [2] is 9.11 Kd / Kd of best base at the position.

Regarding AATTTCAGGTTCC, the binding signal in assay [2] was 14.1 Kd / Kd of best base at the position.

GATTTCAGGTACC: the binding signal in assay [2] was 2.27 Kd / Kd of best base at the position.

Turning to AATTTCAGGTCCC, the binding signal in assay [2] was 10.1 Kd / Kd of best base at the position.

AATTTCAGGTACT: the binding signal in assay [2] was 2.11 Kd / Kd of best base at the position.

Turning to AAGTTCAGGTACC, the binding signal in assay [2] is 1.72 Kd / Kd of best base at the position.

With AATTTCAGGTATC, the binding signal in assay [2] is 2.16 Kd / Kd of best base at the position.

Turning to AATTTCAGATACC, in assay [2], the binding signal is 12.3 Kd / Kd of best base at the position.

Regarding AATTTCAGGTACG, the binding signal in assay [2] is 2.98 Kd / Kd of best base at the position.

In the case of AGTTTCAGGTACC, in assay [2], the binding signal is 2.05 Kd / Kd of best base at the position.

Regarding AATTTCAAGTACC, the binding signal in assay [2] was 8.76 Kd / Kd of best base at the position.

A word on the Kd: it is the constant that tells how readily two partners part at equilibrium. A lower Kd goes with a tighter complex. In assay [2], AATTTCAGGTACC gave a Kd of approximately 5.7 nM.

Consider AATTTGAGGTACC, for which, in assay [2], the binding signal is 17.6 Kd / Kd of best base at the position.

As to AATTTTAGGTACC, the binding signal in assay [2] is 4.6 Kd / Kd of best base at the position.

Turning to AATTTCAGGTACA, the binding signal in assay [2] was 2.29 Kd / Kd of best base at the position.

For the sequence AATTTCAGGTAGC, the binding signal in assay [2] is 1.01 Kd / Kd of best base at the position.

Consider CATTTCAGGTACC, for which the binding signal in assay [2] was 1.46 Kd / Kd of best base at the position.

For AATGTCAGGTACC, in assay [2], the binding signal is 1.84 Kd / Kd of best base at the position.

For AATTTCCGGTACC, the binding signal in assay [2] was 36.1 Kd / Kd of best base at the position.

For the sequence AATTTCAGGAACC, the binding signal in assay [2] is 19.3 Kd / Kd of best base at the position.

For the sequence AATTTCAGCTACC, the binding signal in assay [2] is 15.7 Kd / Kd of best base at the position.

Consider AATTTCACGTACC, for which, in assay [2], the binding signal was 11.7 Kd / Kd of best base at the position.

For the sequence ATTTTCAGGTACC, the binding signal in assay [2] is 1.63 Kd / Kd of best base at the position.

Turning to AATTCCAGGTACC, the binding signal in assay [2] was 1.28 Kd / Kd of best base at the position.

On to AATTTCATGTACC, for which the binding signal in assay [2] was 12.8 Kd / Kd of best base at the position.

Regarding AATTTCAGGGACC, the binding signal in assay [2] was 12.3 Kd / Kd of best base at the position.

With AACTTCAGGTACC, the binding signal in assay [2] is 1.86 Kd / Kd of best base at the position.

Turning to TATTTCAGGTACC, in assay [2], the binding signal is 1.83 Kd / Kd of best base at the position.

In the case of AAATTCAGGTACC, in assay [2], the binding signal is 1.56 Kd / Kd of best base at the position.
